Compound activity from PubChem.
UHRF1 binding: UHRF1 methyl-DNA binding inhibition; 0.75% of 370,000 active; inhibition, % at 4.4 µM; UHRF1 binding to methylated oligo, TR-FRET; Q96T88; in the data active means inhibition above about 21%;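 further: UHRF1 SRA domain binding a hemimethylated CpG hairpin DNA probe; 0% = median of test compound wells and 100% = reference inhibitor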
rCAG RNA binder: r(CAG) repeat RNA binding. TO-PRO-1 dye displacement fluorescence. inhibition, % at 3 µM. 1.3% of 370,000 active;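 active means inhibition above the plate cutoff, the mean of all test compounds on that plate plus 3 SD, cut at about 35% in these data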;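 further: 0% = DMSO alone and 100% = 100 µM mitoxantrone as full dye displacement; higher means more dye released from RNA so lower well fluorescence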
MBD2 inh: MBD2-methylated oligo binding inhibition. Q9UBB5. TR-FRET, MBD2 binding to methylated oligonucleotide. inhibition, % at 4.4 µM. 0.31% of 370,000 active. AID 686964; in the data active means inhibition above about 13%
PRMT1 inh: PRMT1 (human) inhibition, primary screen; recombinant PRMT1, activity-based probe fluorescence polarization; inhibition, % at 2.79 µM; 1.3% of 370,000 active; AID 652257;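 active means inhibition above about 21% made by adding two undisclosed values, limit read from the data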
Target sequence (Q99873 whole entry, looked up): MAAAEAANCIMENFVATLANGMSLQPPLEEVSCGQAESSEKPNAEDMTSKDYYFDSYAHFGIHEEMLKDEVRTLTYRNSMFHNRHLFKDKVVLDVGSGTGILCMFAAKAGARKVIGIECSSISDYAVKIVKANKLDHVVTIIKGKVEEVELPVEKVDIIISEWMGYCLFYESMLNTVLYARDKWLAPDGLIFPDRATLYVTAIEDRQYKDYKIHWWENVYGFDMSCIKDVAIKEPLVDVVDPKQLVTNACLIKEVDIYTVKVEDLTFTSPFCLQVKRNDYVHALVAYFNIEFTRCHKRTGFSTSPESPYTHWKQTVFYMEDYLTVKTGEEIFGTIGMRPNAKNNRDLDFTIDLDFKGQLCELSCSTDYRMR
ABHD5 PLIN5 PPI: blocks binding of human ABHD5 to perilipin-5; AID 602281; Split G. princeps luciferase complementation, luminescence, 4 h; 0.78% of 360,000 active; inhibition, % at 4 µM;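 active means inhibition above the mean inhibition across every tested compound plus 3 SD, cut at about 22% in these data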;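 further: 0% = DMSO only wells and the 100% control is not disclosed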
LEDGF integ inh: blocks HIV-1 LEDGF/p75-dependent DNA integration | TR-FRET IN-LEDGF/p75 DNA integration, Eu/Cy5 | inhibition, % at 3.7 µM | 0.64% of 370,000 active;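 active means inhibition above the screen-wide mean plus 3 SD, cut at about 13% in these data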;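 further: signal is the Cy5 over europium emission ratio at 671 and 618 nm; 0% = plate median of compound wells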
ABHD5 PLIN5 conf: confirmation of human ABHD5-PLIN5 interaction inhibitors; shares compounds with ABHD5 PLIN5 PPI; biochemical ABHD5-PLIN5 interaction, luminescence; inhibition, % at 4 µM; 67% of 2,200 active; AID 651612; in the data active means inhibition above about 23%;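 further: 0% = DMSO vehicle wells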
HNF4 split-luc: HNF4 split-luciferase signal hit, counter-screen; AID 651674; HNF4 dimerization, luminescence, biochemical; inhibition, % at 4 µM; 77% of 2,200 active; shares compounds with ABHD5 PLIN5 PPI;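 active means mean inhibition across replicate wells exceeding the computed hit threshold, cut at about 13% in these data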;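 further: light from luciferase halves that rejoin when HNF4 fusion proteins dimerize; 0% = DMSO only wells and the 100% control is not given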
* = called active by the depositor. Hits are enriched below; roughly 4.1% of the tested compounds scored in any of these assays.

For CCc1ccccc1NC(=O)CN(C)Cc1c(O)ccc2ccccc12 the results were UHRF1 binding -1, rCAG RNA binder -1, MBD2 inh -1, PRMT1 inh 23*, ABHD5 PLIN5 PPI 24*, LEDGF integ inh -4, ABHD5 PLIN5 conf 46* and HNF4 split-luc 88*.
For C[C@@H]1ON(C)[C@H]2C[C@H]3c4cc(Br)ccc4CCN3C[C@@H]12 the results were UHRF1 binding 2, rCAG RNA binder -2, MBD2 inh 4, PRMT1 inh 2 and LEDGF integ inh -2.
`CCCCCNC(=O)C(c1cc2ccccc2o1)n1c(=O)c(-c2ccco2)nc2ccccc21` (configuration not stated) gave UHRF1 binding 4, rCAG RNA binder 34, MBD2 inh -1, PRMT1 inh 17, ABHD5 PLIN5 PPI 94*, LEDGF integ inh 3, ABHD5 PLIN5 conf 85* and HNF4 split-luc 14*.
For CCCC[C@@H]1Cc2[nH][nH]c(=O)c2[C@H](c2ccc(C(C)C)cc2)O1 the results were UHRF1 binding -6, rCAG RNA binder 14, MBD2 inh -2, PRMT1 inh 0, ABHD5 PLIN5 PPI 23* and LEDGF integ inh -4.
`O=C(C(Br)=Cc1ccccc1)c1ccccc1` gave UHRF1 binding 2, rCAG RNA binder -1, MBD2 inh -2, PRMT1 inh 8, ABHD5 PLIN5 PPI 51*, LEDGF integ inh 4, ABHD5 PLIN5 conf 83* and HNF4 split-luc 98*.
For O=C1OC(/C(=C\Nc2ccccc2)[N+](=O)[O-])c2ccccc21 (configuration not stated) the results were UHRF1 binding 0, rCAG RNA binder 0, MBD2 inh -1, PRMT1 inh 6, ABHD5 PLIN5 PPI 42*, LEDGF integ inh 2, ABHD5 PLIN5 conf 7 and HNF4 split-luc 26*.
Screening COc1ccc(C(=O)N/C(=C/c2cccs2)c2nc3ccccc3[nH]2)cc1OC returned UHRF1 binding -6, rCAG RNA binder 4, MBD2 inh 1, PRMT1 inh -1, ABHD5 PLIN5 PPI 2 and LEDGF integ inh 1.
`CC1C/C(=C/c2ccncc2)C(=O)/C(=C/c2ccncc2)C1` (configuration not stated) gave UHRF1 binding 3, rCAG RNA binder -1, MBD2 inh -5, PRMT1 inh 0, ABHD5 PLIN5 PPI 96*, LEDGF integ inh 6, ABHD5 PLIN5 conf 103* and HNF4 split-luc 106*.
Screening CCOc1ccc(C(=O)CC(NCc2cccs2)C(=O)O)cc1 (configuration not stated) returned UHRF1 binding 1, rCAG RNA binder 6, MBD2 inh 2, PRMT1 inh 14, ABHD5 PLIN5 PPI 57*, LEDGF integ inh -2, ABHD5 PLIN5 conf 91* and HNF4 split-luc 110*.
Screening C=CCc1cccc(C=Nc2ccc(Br)cc2)c1O returned UHRF1 binding 3, rCAG RNA binder 2, MBD2 inh 7, PRMT1 inh 0, ABHD5 PLIN5 PPI 0 and LEDGF integ inh -2.
`Cc1ccc(S(=O)(=O)NC(=O)C2(C)CCN2C(=O)CC2CCCC2)cc1` (configuration not stated) gave UHRF1 binding 1, rCAG RNA binder 5, MBD2 inh 2, PRMT1 inh 4, ABHD5 PLIN5 PPI 3 and LEDGF integ inh -1.
For O=C(CSc1nnc(-c2ccc(Cl)cc2)n1Cc1ccco1)c1cccs1 the results were UHRF1 binding 6, rCAG RNA binder 30, MBD2 inh 5, PRMT1 inh 23*, ABHD5 PLIN5 PPI 33*, LEDGF integ inh 7, ABHD5 PLIN5 conf 12 and HNF4 split-luc 14*.
Cc1ccc(/C=C/C(=O)N2CCCN(C(=O)/C=C/c3ccc(C)cc3)CC2)cc1 was read as UHRF1 binding -1, rCAG RNA binder -3, MBD2 inh 1, PRMT1 inh 0, ABHD5 PLIN5 PPI -2 and LEDGF integ inh 1.
Screening N#CCc1c(C#N)c(N)nc(N2CCN(S(=O)(=O)c3ccccc3F)CC2)c1C#N returned UHRF1 binding 0, rCAG RNA binder 15, MBD2 inh -2, PRMT1 inh 5, ABHD5 PLIN5 PPI 15 and LEDGF integ inh -3.
Screening COc1ccc(CCC(=O)Nc2c(-c3ccc(N(C)C)cc3)[nH][nH]c2=O)cc1 returned UHRF1 binding 17, rCAG RNA binder 15, MBD2 inh 12, PRMT1 inh 6, ABHD5 PLIN5 PPI 86*, LEDGF integ inh 28*, ABHD5 PLIN5 conf 22 and HNF4 split-luc 79*.
For Cc1ccc2c(c1)/C(=C/c1ccccc1F)C(=O)N2 the results were UHRF1 binding 0, rCAG RNA binder 2, MBD2 inh -1, PRMT1 inh 0, ABHD5 PLIN5 PPI 31*, LEDGF integ inh 0, ABHD5 PLIN5 conf 44* and HNF4 split-luc 39*.
`CN(C)CCNC(=O)/C(=C/c1ccc(-c2ccc(Cl)cc2)o1)NC(=O)c1ccccc1` gave UHRF1 binding 2, rCAG RNA binder 6, MBD2 inh 3, PRMT1 inh 1, ABHD5 PLIN5 PPI 25*, LEDGF integ inh 2, ABHD5 PLIN5 conf 13 and HNF4 split-luc 4.
COC(=O)C[C@@H]1CC[C@H]2[C@H](COc3ccc(NC(=O)Nc4cccc(C#N)c4)cc3C(=O)N2C)O1 was read as UHRF1 binding -1, rCAG RNA binder 3, MBD2 inh 3, PRMT1 inh 0 and LEDGF integ inh 0.
CCCCN1CC(COCc2ccccc2)Oc2cccc(NCc3cc(OC)c(OC)c(OC)c3)c2S1(=O)=O (configuration not stated) was read as UHRF1 binding -2, rCAG RNA binder 8, MBD2 inh -1, PRMT1 inh 0 and LEDGF integ inh 1.
`O=C(O)c1ccc(CN2C(=O)c3cccc4c([N+](=O)[O-])ccc(c34)C2=O)cc1` gave ABHD5 PLIN5 PPI -7.
Cc1nc2ccc(C(=O)N3CCN(C(=O)OCc4ccccc4)CC3)cc2n1C1CCCC1 was read as UHRF1 binding -1, rCAG RNA binder 2, MBD2 inh 2, PRMT1 inh 3 and LEDGF integ inh 2.
For CC(CCc1ccco1)NC(=O)CCc1nnc2ccc(NCc3ccccc3Cl)nn12 (configuration not stated) the results were UHRF1 binding 1, rCAG RNA binder -2, MBD2 inh 4, PRMT1 inh 13, ABHD5 PLIN5 PPI 43*, LEDGF integ inh 3 and ABHD5 PLIN5 conf 40*.
